PubChem BioAssay (EPA / NIEHS)
Calls of active or inactive are those of the source. The calls were made as follows: active = hit-call score of the fitted dose curve at least 0.9, where 1 is the maximum; inactive = score below 0.9.

Key:
[1] = read-out: Human Leukocyte Antigen - DR isotype (HLADR), HLA-DRA (gene 3122); experiment: BSK_BE3C_HLADR: BioMAP Diversity Plus: BE3C Assay for Human Leukocyte Antigen - DR isotype (HLADR) Biomarker Activity (AID 2283032); conditions: primary human bronchial epithelial cells; actives raise or lower the signal
Procedure, shortened: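 BioMAP BE3C format: human bronchial epithelium, 24 h compound treatment, ELISA detection of HLA-DR, with bidirectional analysis relative to DMSO.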

[2] = read-out: Vascular cell adhesion molecule 1 (VCAM1), VCAM1 (gene 7412); experiment: BSK_4H_VCAM1: BioMAP Diversity Plus: 4H Assay for Vascular cell adhesion molecule 1 (VCAM1) Biomarker Activity (AID 2283033); conditions: primary human endothelial cells (HUVEC); actives raise or lower the signal
Procedure, shortened: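 In this human endothelial (HUVEC) system, biomarker ELISA was run 24 h after compound addition, and total protein in parallel wells was assessed by SRB at 560 nm; DMSO served as negative control.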

[3] = read-out: Interferon-gamma inducible Protein 10 (IP10), CXCL10 (gene 3627); experiment: BSK_BE3C_IP10: BioMAP Diversity Plus: BE3C Assay for Interferon-gamma inducible Protein 10 (IP10) Biomarker Activity (AID 2283034); conditions: primary human bronchial epithelial cells; actives raise or lower the signal
Procedure, shortened: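 BE3C cells (human bronchial epithelial, primary); 24 h exposure; ELISA for IP-10; DMSO-referenced bidirectional fit.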

[4] = read-out: Monokine induced gamma interferon (MIG), CXCL9 (gene 4283); experiment: BSK_BE3C_MIG: BioMAP Diversity Plus: BE3C Assay for Monokine induced gamma interferon (MIG) Biomarker Activity (AID 2283035); conditions: primary human bronchial epithelial cells; actives raise or lower the signal
Procedure, shortened: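 hu bronchial epithelial 1° cells, 24 h cpd; MIG by ELISA; bidirectional fit, DMSO = baseline.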

[5] = read-out: Transforming growth factor beta 1 (TGFb1), TGFB1 (gene 7040); experiment: BSK_BE3C_TGFb1: BioMAP Diversity Plus: BE3C Assay for Transforming growth factor beta 1 (TGFb1) Biomarker Activity (AID 2283036); conditions: primary human bronchial epithelial cells; actives raise or lower the signal
Procedure, shortened: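 TGF-b1 measured via ELISA, 24 h after chemical dosing of human bronchial epithelial cells (BE3C). Overt cytotoxicity assessed in parallel by SRB (0.1%, TCA-fixed, 560 nm); analysis bidirectional relative to DMSO.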

[6] = read-out: Plasminogen activator inhibitor-1 (PAI1), SERPINE1 (gene 5054); experiment: BSK_BE3C_PAI1: BioMAP Diversity Plus: BE3C Assay for Plasminogen activator inhibitor-1 (PAI1) Biomarker Activity (AID 2283037); conditions: primary human bronchial epithelial cells; actives raise or lower the signal
Procedure, shortened: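 In this multiplexed primary-cell system, bronchial epithelial cells receive test chemical and are sampled at 24 h. PAI-1 is read by ELISA, with DMSO serving as negative control for bidirectional fitting.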

[7] = read-out: urokinase plasminogen activator (uPA), PLAU (gene 5328); experiment: BSK_BE3C_uPA: BioMAP Diversity Plus: BE3C Assay for urokinase plasminogen activator (uPA) Biomarker Activity (AID 2283038); conditions: primary human bronchial epithelial cells; actives raise or lower the signal
Procedure, shortened: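 Human primary bronchial epithelial cells were exposed to chemical for 24 h, then uPA levels were measured by ELISA. Responses were fitted bidirectionally against DMSO as negative control and baseline. Parallel SRB staining of total protein gauged overt cytotoxicity.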

[8] = read-out: Urokinase-type plasminogen activator receptor (uPAR), PLAUR (gene 5329); experiment: BSK_BE3C_uPAR: BioMAP Diversity Plus: BE3C Assay for Urokinase-type plasminogen activator receptor (uPAR) Biomarker Activity (AID 2283039); conditions: primary human bronchial epithelial cells; actives raise or lower the signal
Procedure, shortened: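 Chemically treated human bronchial epithelial cells (lung primary) are assayed for uPAR by ELISA after 24 h, with data fitted in both directions using DMSO as negative control.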

[9] = read-out: Interleukin-6 (IL6), IL6 (gene 3569); experiment: BSK_CASM3C_IL6: BioMAP Diversity Plus: CASM3C Assay for Interleukin-6 (IL6) Biomarker Activity for (AID 2283040); conditions: primary human coronary artery smooth muscle cells; actives raise or lower the signal
[10] = read-out: Tissue plasminogen activator (tPA), PLAT (gene 5327); experiment: BSK_BE3C_tPA: BioMAP Diversity Plus: BE3C Assay for Tissue plasminogen activator (tPA) Biomarker Activity (AID 2283041); conditions: primary human bronchial epithelial cells; actives raise or lower the signal
Procedure, shortened: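 Using human lung primary bronchial epithelial cells, tPA was measured by ELISA 24 h after dosing; data fitted relative to DMSO.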

[11] = read-out: Interleukin-8 (IL8), CXCL8 (gene 3576); experiment: BSK_CASM3C_IL8: BioMAP Diversity Plus: CASM3C Assay for Interleukin-8 (IL8) Biomarker Activity (AID 2283042); conditions: primary human coronary artery smooth muscle cells; actives raise or lower the signal;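 also: IL-8 protein level quantified by ELISA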
[12] = read-out: Human Leukocyte Antigen - DR isotype (HLADR), HLA-DRA (gene 3122); experiment: BSK_CASM3C_HLADR: BioMAP Diversity Plus: CASM3C Assay for Human Leukocyte Antigen - DR isotype (HLADR) Biomarker Activity (AID 2283043); conditions: primary human coronary artery smooth muscle cells; actives raise or lower the signal;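 also: cell-surface HLA-DR protein level quantified by ELISA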
[13] = read-out: Macrophage colony-stimulating factor (MCSF), CSF1 (gene 1435); experiment: BSK_CASM3C_MCSF: BioMAP Diversity Plus: CASM3C Assay for Macrophage colony-stimulating factor (MCSF) Biomarker Activity (AID 2283044); conditions: primary human coronary artery smooth muscle cells; actives raise or lower the signal;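 also: M-CSF protein amount quantified by ELISA after 24 h exposure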
[14] = read-out: Low-density lipoprotein receptor (LDLR), LDLR (gene 3949); experiment: BSK_CASM3C_LDLR: BioMAP Diversity Plus: CASM3C Assay for Low-density lipoprotein receptor (LDLR) Biomarker Activity (AID 2283045); conditions: primary human coronary artery smooth muscle cells; actives raise or lower the signal;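 also: LDLR protein level on the cell surface quantified by ELISA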
[15] = read-out: Monocyte Chemoattractant Protein-1 (MCP1), CCL2 (gene 6347); experiment: BSK_CASM3C_MCP1: BioMAP Diversity Plus: CASM3C Assay for Monocyte Chemoattractant Protein-1 (MCP1) Biomarker Activity (AID 2283046); conditions: primary human coronary artery smooth muscle cells; actives raise or lower the signal;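 also: MCP-1 level quantified by ELISA 24 h after dosing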
[16] = BSK_CASM3C_Proliferation: Cell Proliferation Assessment in the BioMAP Diversity Plus: CASM3C Assay (AID 2283047); conditions: primary human coronary artery smooth muscle cells;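 also: sulforhodamine B total protein stain as relative cell number at 560 nm; sub-confluent cells exposed 48 h before staining; fitted both ways against DMSO so gain or loss of cell number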
[17] = read-out: Monokine induced gamma interferon (MIG), CXCL9 (gene 4283); experiment: BSK_CASM3C_MIG: BioMAP Diversity Plus: CASM3C Assay for Monokine induced gamma interferon (MIG) Biomarker Activity (AID 2283048); conditions: primary human coronary artery smooth muscle cells; actives raise or lower the signal
[18] = read-out: serum amyloid A (SAA), SAA1 (gene 6288); experiment: BSK_CASM3C_SAA: BioMAP Diversity Plus: CASM3C Assay for serum amyloid A (SAA) Biomarker Activity (AID 2283049); conditions: primary human coronary artery smooth muscle cells; actives raise or lower the signal;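 also: SAA protein level quantified by ELISA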
[19] = BSK_CASM3C_SRB: Viability Assessment in the BioMAP Diversity Plus: CASM3C Assay (AID 2283050); conditions: primary human coronary artery smooth muscle cells;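 also: total protein by SRB staining as cytotoxicity measure in parallel cultures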
[20] = read-out: Thrombomodulin, THBD (gene 7056); experiment: BSK_CASM3C_Thrombomodulin: BioMAP Diversity Plus: CASM3C Assay for Thrombomodulin Biomarker Activity (AID 2283051); conditions: primary human coronary artery smooth muscle cells; actives raise or lower the signal;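 also: thrombomodulin protein level measured by ELISA 24 h after dosing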

Measured: AC50

Cc1cccc(C)c1O
inactive: all assays above

CCCCOC(=O)CCCCCCCCC(=O)OCCCC
inactive: all assays above

CCCCCCCCCCC
inactive: all assays above

CCCCCC(=O)O
inactive: all assays above

NS(=O)(=O)c1cc2c(cc1Cl)NCNS2(=O)=O
inactive: all assays above

COCCOC[C@H](CC1(C(=O)NC2CCC(C(=O)O)CC2)CCCC1)C(=O)Oc1ccc2c(c1)CCC2 (stereo not given in full)
inactive: all assays above

Cc1cccc([N+](=O)[O-])c1C
inactive: all assays above

CCCCCCCCCCO
inactive: all assays above

Cc1cccc(Nc2cc(Cl)nc(SCC(=O)O)n2)c1C
inactive: all assays above

COc1ccc(C)cc1N
inactive: all assays above

C=CCOC(=O)c1ccccc1C(=O)OCC=C
inactive: all assays above

O=C(N[C@@H](Cc1ccccc1)[C@@H](O)C(=O)N1C[C@@H](O)[C@@H](O)C1)c1cc2cc(Cl)ccc2[nH]1
inactive: all assays above

CC(=O)Oc1ccccc1C(=O)O
inactive: all assays above

NCCO
active: [20] 0.937 µM
inactive: all other assays above

CCCCCCOCCO
inactive: all assays above

COc1cc(-c2nc(NC(=O)c3cc4cc(C)cc(C)c4n3CC(=O)O)sc2CCC2CCCCC2)c(OC)cc1Cl
inactive: [20]
active: [1] 1.25 µM | [2] 4.36 µM | [3] 1.3 µM | [4] 1.56 µM | [5] 4.38 µM | [6] 0.877 µM | [7] 1.03 µM | [8] 4.47 µM | [9] 4.7 µM | [10] 0.969 µM | [11] 7.07 µM | [12] 5.92 µM | [13] 22.9 µM | [14] 4.25 µM | [15] 8.09 µM | [16] 10.8 µM | [17] 11.7 µM | [18] 8.47 µM | [19] 7.05 µM

CC1(C)CC(N=C=O)CC(C)(CN=C=O)C1 (stereo not given)
active: [14] 6.43 µM
inactive: all other assays above

Cc1ccc(N(C)C)cc1
inactive: all assays above

CCOC(=O)CCC(=O)OCC
inactive: all assays above

O=c1[nH]cc(F)c(=O)[nH]1
active: [16] 13.7 µM
inactive: all other assays above

NCC1(Cc2noc(=O)[nH]2)CCCCC1
inactive: all assays above

CC=Cc1ccc(O)c(OC)c1
active: [2] 7.6 µM
inactive: all other assays above

CCCc1cc(=O)[nH]c(=S)[nH]1
inactive: all assays above

FC(F)(F)C(F)(F)C(F)(F)C(F)(F)C(F)(F)C(F)(F)CCI
inactive: all assays above

CCNc1cccc(C)c1
inactive: all assays above

Cc1oc(-c2ccccc2)nc1CCOc1cccc2c1ccn2CCC(=O)O
active: [1] 20.7 µM | [3] 26 µM | [10] 20 µM
inactive: all other assays above

CCCCN(CCCC)CCCC
inactive: all assays above
